{"source": "PubChem BioAssay (Tox21)", "note": "Values joined by “and” are separate entries in the source; they are usually repeats but may differ in a detail not shown here. Equal entries are not always repeated. Values without a mark were called inactive. Active and inactive are the calls of the source. Calls follow the shape of the dose curve; as a rule, active = well fitted activation curve with a large enough effect in the repeat runs; inconclusive = weak or mixed curves; inactive = flat fitted curve, though single readings scatter. % is scaled to controls: 0 for no effect and ±100 for the full control effect; potency is read from the fitted curve at half-maximal effect."}
{"biological_target": "KiSS-1 receptor (Homo sapiens) (UniProt Q969F8)", "sequence (Q969F8 whole entry, looked up)": "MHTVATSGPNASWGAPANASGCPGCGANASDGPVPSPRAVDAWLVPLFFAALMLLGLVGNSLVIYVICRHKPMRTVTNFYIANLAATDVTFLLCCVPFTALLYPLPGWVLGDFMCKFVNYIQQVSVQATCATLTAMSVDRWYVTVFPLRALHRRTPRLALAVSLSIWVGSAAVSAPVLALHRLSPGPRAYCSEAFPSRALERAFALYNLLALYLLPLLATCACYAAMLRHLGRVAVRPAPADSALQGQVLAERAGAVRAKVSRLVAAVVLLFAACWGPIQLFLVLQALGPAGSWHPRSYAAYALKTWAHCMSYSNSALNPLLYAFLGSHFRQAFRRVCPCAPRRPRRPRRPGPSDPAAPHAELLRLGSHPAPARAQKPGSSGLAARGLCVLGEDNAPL", "assay": "Human kisspeptin (KISS1R) small molecule agonists, calcium flux assay in KISS1R-HEK293 cells (AID 1920064)", "conditions": "KISS1R-HEK293, calcium flux fluorescence, agonist; series mostly up to 76.8 µM; activation: at the top concentration", "text": "National Center for Advancing Translational Sciences [NCATS]\nDivision of Preclinical Innovation [DPI]\nU.S. Environmental Protection Agency [EPA]\nNational Institutes of Environmental Health Sciences [NIEHS]\nNational Toxicology Program [NTP]\nU.S. Food and Drug Administration [FDA]\nKisspeptin and its receptor KISS1R play key roles in mammalian reproduction due to their involvement in the onset of puberty and control of the hypothalamic-pituitary-gonadal axis such as regulates GnRH release from the hypothalamus. The kisspeptin/KISS1R system also plays a direct role in peripheral organs (including the ovary, testis, uterus, and placenta) and is implicated in reproductive diseases such as miscarriage and polycystic ovary syndrome (PCOS). Abnormal KISS1R activity is associated with abnormal puberty, infertility, endometriosis, and hormone-dependent tumors. The KISS1 receptor (KISS1R, also called GPR54), a G-protein-coupled receptor (GPCR), acts (through phospholipase C) to increase intracellular inositol trisphosphate and then release intracellular calcium stores. Cell-based KISS1R-HEK293 assay is using HEK293 cells that have been genetically engineered to express the human KISS1R, which activity can be measured by calcium signaling. A compound/drug can activate (agonist) KISS1R that can be monitored by levels of intracellular calcium.\nKISS1R-HEK293 cells developed by Codex Corp contain human KISS1R gene, which was stably integrated into HEK 293 cells. The compound activation can be detected by fluorescence intensity via calcium flux assay. This cell line has been used to screen the Tox21 10K compound library to identify agonists of KISS1R.\nKISS1R-Hek293 cells were dispensed at 1500 cells/4uL/well in 1536-well black wall/clear bottom plates using a multidrop dispenser. After the assay plates were incubated at a 37 C/5% CO2 incubator for 18 hours, 4 microL of Calcium Dye Solution was added to each well. The plates were incubated at 37 C for 1 hour. And then 23 nL of compounds dissolved in DMSO, positive controls, or DMSO only was transferred to the assay plate by a pin tool station. The fluorescence intensity in the plates was measured using FDSS 7000EX kinetic plate reader with a filter set of Ex/Em=480/540 for 3 min at 1 sec intervals. Each test compound was measured at 15 concentrations and in triplicates."}
{"smiles": "CC(O)C(CO)C(C)O", "note": "(stereo not given)", "activation": "-2.45%"}
{"smiles": "OCCC(F)(F)C(F)(F)C(F)(F)C(F)(F)C(F)(F)C(F)(F)F", "activation": "-0.026%"}
{"smiles": "O=C1OC2(c3cc(Br)c(O)c(Br)c3Oc3c2cc(Br)c(O)c3Br)c2c(Cl)c(Cl)c(Cl)c(Cl)c21", "Potency": "55 µM (active) and 33.4 µM (active)"}
{"smiles": "Cc1cccc(C)c1[N+](=O)[O-]", "Potency": "inactive"}
{"smiles": "C=C(C)C(=O)OCCOCCOCCOC(=O)C(=C)C", "Potency": "inactive"}
{"smiles": "CC(=O)O[C@H]1C[C@@H]2CC[C@@]1(C)C2(C)C", "activation": "0.397%"}
{"smiles": "NS(=O)(=O)c1cc2c(cc1C(F)(F)F)NC(Cc1ccccc1)NS2(=O)=O", "note": "(stereo not given)", "activation": "-0.743% [at 35.3 µM]"}
{"smiles": "CCc1c(C(=O)O)c(=O)cnn1-c1ccc(Cl)cc1", "activation": "-4.86%"}
{"smiles": "CCCCC(CC)COCCC#N", "note": "(stereo not given)", "activation": "-3.13%"}
{"smiles": "O=C(O)c1ccccc1S", "activation": "-2.44% [at 35.3 µM]"}
{"smiles": "CS(=O)(=O)c1ccc(Cl)cc1", "Potency": "inactive"}
{"smiles": "Oc1ccccc1O", "Potency": "inactive"}
{"smiles": "CCN(CC#N)c1cccc(C)c1", "activation": "-7.59%"}
{"smiles": "CCCCC/C=C/C=C/C=O", "Potency": "inactive"}
{"smiles": "CCCC(=O)c1ccccc1", "activation": "0.0302%"}
{"smiles": "OCCCCCCCl", "activation": "0%"}
{"smiles": "CC(C)c1ccc(C=O)cc1", "activation": "-1.33%"}
{"smiles": "FC(F)(F)C(Cl)(Cl)Cl", "activation": "-0.172%"}
{"smiles": "CC(C)(O)C(=O)c1ccc(OCCO)cc1", "activation": "-1.13%"}
{"smiles": "c1ccc2c(c1)Oc1ccccc1S2", "Potency": "inactive"}
{"smiles": "C#C[C@]1(O)CC[C@H]2[C@@H]3CCC4=CC(=O)CC[C@@H]4[C@H]3CC[C@@]21C", "Potency": "inactive"}
{"smiles": "[Cl][Dy]([Cl])[Cl]", "activation": "-0.358%"}
{"smiles": "C=C[C@H]1CN2CC[C@H]1C[C@@H]2[C@@H](O)c1ccnc2ccc(OC)cc12", "Potency": "inactive"}
{"smiles": "O=[N+]([O-])c1ccccc1CCO", "activation": "-0.719%"}
{"smiles": "CC(=O)OC[C@H]1O[C@@H](OC(C)=O)[C@H](OC(C)=O)[C@@H]1OC(C)=O", "activation": "-0.934% [at 35.3 µM]"}
{"smiles": "CCCC1O[C@@H]2C[C@H]3[C@@H]4CCC5=CC(=O)C=C[C@]5(C)[C@H]4[C@@H](O)C[C@]3(C)[C@]2(C(=O)CO)O1", "note": "(stereo not given in full)", "activation": "0.206%"}
{"smiles": "CO[C@@]1(NC(=O)C(C(=O)O)c2ccc(O)cc2)C(=O)N2C(C(=O)O)=C(CSc3nnnn3C)CO[C@@H]21", "note": "(stereo not given in full)", "activation": "0.379% [at 35.3 µM]"}
{"smiles": "CC(O)C(C)O", "note": "(stereo not given)", "activation": "-0.267%"}
{"smiles": "O=CC1CC=CCC1", "note": "(stereo not given)", "activation": "-0.251%"}
{"smiles": "CCCCC(CC)COC(=O)CC(C(=O)OCC(CC)CCCC)S(=O)(=O)O", "note": "(stereo not given)", "Potency": "inactive"}
{"smiles": "CCC(C(=O)OCCOCCN(CC)CC)c1ccccc1", "note": "(stereo not given)", "activation": "5.87% [at 35.3 µM]"}
{"smiles": "C/C=C/C(=O)C1=C(C)C=CCC1(C)C", "activation": "1.02%"}
{"smiles": "COc1ccc2cc3[n+](cc2c1OC)CCc1cc2c(cc1-3)OCO2", "Potency": "inactive"}
{"smiles": "CC(=O)CC(=O)Nc1ccc2[nH]c(=O)[nH]c2c1", "activation": "0.699%"}
{"smiles": "COC(=O)/C=C/c1ccccc1", "Potency": "inactive"}
{"smiles": "C=C(C)C(=O)OCCC[Si](Cl)(Cl)Cl", "activation": "2.2%"}
{"smiles": "C/C(=C(\\CCO)SS/C(CCO)=C(\\C)N(C=O)Cc1cnc(C)nc1N)N(C=O)Cc1cnc(C)nc1N", "activation": "0.319% [at 35.3 µM]"}
{"smiles": "CC1C(C)(C)C2=C(C(=O)CCC2)C1(C)C", "note": "(stereo not given)", "activation": "-1.07%"}
{"smiles": "CCCCC1CCC(=O)O1", "note": "(stereo not given)", "activation": "0.917%"}
{"smiles": "Nc1ccc2cc3ccccc3cc2c1", "Potency": "inactive"}
